Assay results: PubChem BioAssay (NCI)
This is part of a sample that, as a whole, favours compounds with a hit. Of some 79,000 tested, about 15% had one in any assay. Values without a mark were called inactive. Rule as the data show it: active = growth inhibition above about 70%; inactive = the rest.

assay: NCI Yeast Anticancer Drug Screen. Data for the cln2 rad14 strain (AID 165);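 also: 0% = growth equal to vehicle treated cultures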; settings: S. cerevisiae cln2 rad14 strain, at 50.0 µM, active compounds read high
Description: Growth inhibition of yeast strains with defined genetic alterations is measured as a screen for potential anti-cancer activity. Selected strains with alterations in DNA damage repair or cell cycle control were exposed to compounds and growth inhibition was measured relative to vehicle treated controls. The strain used in this assay is cln2 rad14

Going from `CC1C(NNC(N)=O)Oc2cc3c(cc2C1c1ccccc1O)OCO3` (stereo not given) to `COc1cc(C2C3=C(COC3=O)Oc3cc4c(cc32)OCO4)cc(OC)c1OC(C)=O` (stereo not given), the growth inhibition rises from 10.2% to 16.1%.

Compared with `c1ccc(C2(c3ccccc3)CCc3ccccc3O2)cc1`, `O=C(C(c1ccccc1)c1ccccc1)N(CCO)c1ccccc1` is higher in growth inhibition: -40.5% for the first, -9.5% for the second.

Going from `Cc1nc2c(c(-c3ccccc3)n1)Cc1ccccc1O2` to `CC1=C[P+](c2ccccc2)(c2ccccc2)C=C(C)O1`, the growth inhibition rises from -10.5% to 0.65%.

Compared with `O=C1OC(=O)c2c1cccc2[N+](=O)[O-]`, `CC1(C)CC(=O)N(Nc2ccccc2)C1=O` is higher in growth inhibition: -14.4% for the first, -7.35% for the second.

Compared with `COC(CNCCO)c1ccccc1` (stereo not given), `CC(=O)NC(Cc1ccccc1)c1ccccc1` (stereo not given) is higher in growth inhibition: -89.2% for the first, 12.8% for the second.

Compared with `ClCCCCC(Cl)(Cl)Cl`, `CCCCOCCOCCO` is higher in growth inhibition: -16.3% for the first, -14.7% for the second.

Compared with `COC(=O)C(C(=O)C(=O)Nc1ccc(C)cc1C)c1nc2ccc([N+](=O)[O-])cc2[nH]c1=O` (stereo not given), `Cc1cc(C)c2c(-c3ccccc3)cc(=O)[nH]c2c1` is lower in growth inhibition: 7.95% for the first, -3.55% for the second.

Going from `NC(=NCc1ccncc1)N/N=C\c1ccnc2ccccc12` to `Brc1ccccc1/C=N\N=C\c1ccccc1Br`, the growth inhibition rises from -13.7% to -5.25%.

Going from `O=S1(=O)C2CCC(C2)C1Cl` (stereo not given) to `COC(=O)[C@@H]1Cc2ccc(OC)c(c2)OCCC(=O)N1`, the growth inhibition rises from -18.9% to -2.95%.

Compared with `COc1cc(C(OC(C)=O)OC(C)=O)c(Cl)cc1OC(C)=O`, `CNC(=O)Nc1ccc(OC)cc1OC` is lower in growth inhibition: -2.1% for the first, -66.5% for the second.

First: CCOC(=O)NC(Nc1ncccn1)(C(=O)OCC)C(F)(F)F (stereo not given)
Second: O=C(NC(=O)C(F)(F)C(F)(F)F)Nc1cc(F)ccc1F
The growth inhibition of the first is higher: -15.6% for the first, -38.8% for the second.

First: Cc1cc(CC(O)(c2ccccc2)c2ccccc2)nc2[nH]c(=O)ccc12
Second: BrCCOC(OCCBr)(c1ccccc1)c1ccccc1
The growth inhibition of the first is higher: 44.9% for the first, 11.5% for the second.

Compared with `Cc1cc(C)n(/N=C/c2ccco2)c(=O)c1C#N`, `CCOc1ccc(N2C(=O)C(=O)C(C#N)(c3nc4ccccc4o3)C(=O)C2=O)cc1` is lower in growth inhibition: 11.4% for the first, 6% for the second.

Compared with `CC1(C)CNC(=O)C2(C=NC(C)(C)CNC(=O)C3(C=N1)CCCO3)CCCO2` (stereo not given), `C(/C=N/NC1=NCCCCN1)=N\NC1=NCCCCN1` is higher in growth inhibition: -8.55% for the first, 4.5% for the second.

First: O=C1NNC=Nc2ccc(cc2)S(=O)(=O)c2ccc(cc2)N=CNNC1=O
Second: COc1cc(C2NCCC(c3ccccc3)(c3ccccc3)N2)cc(OC)c1OC (stereo not given)
The growth inhibition of the first is lower: -9.15% for the first, 4.55% for the second.

Compared with `COC(=O)c1ccc(C(=O)OC)c2nn3c(N)nnc3nc12`, `CCOc1ccc(Nc2nc(N)nc(N)c2N)cc1` is lower in growth inhibition: -12.4% for the first, -13.7% for the second.

Compared with `Nc1[nH]c(=S)nc2nc3c(c(-c4ccccc4)c12)CCCC3`, `Nc1ncnc2c1[nH]c(=O)n2-c1ccccc1` is higher in growth inhibition: -3.05% for the first, -1.3% for the second.

First: CCOC(=O)CN=C1NNS(=O)(=O)c2ccccc21
Second: CC(=O)OC1C(NC(=O)OCc2ccccc2)CC(NC(=O)OCc2ccccc2)C(O)C1O (stereo not given)
The growth inhibition of the first is higher: 28.4% for the first, -10.1% for the second.

Compared with `CC(C)CCCCCCCCCCCCC(=O)NCC(=O)NC1C(C)OC(Nc2ncnc3c2ncn3C)C(O)C1O` (stereo not given), `CC1CCCc2c1c1ccc3c(O)cccc3c1oc2=O` (stereo not given) is higher in growth inhibition: 15.6% for the first, 16.9% for the second.

Going from `Cc1cc(=O)[nH]c2[nH][nH]c(=O)c12` to `CN(C)CN1CSC(=S)N(CN(C)C)C1`, the growth inhibition falls from -7.35% to -10.7%.
